Read-out in assay [1]: Vascular endothelial growth factor receptor 2 (Homo sapiens) (UniProt P35968)
In words: BSK_4H_VEGFRII: BioMAP Diversity Plus: 4H Assay for Vascular endothelial growth factor receptor 2 (VEGFR2) Biomarker Activity (AID 2283031).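 On AC50: cell-surface VEGFR2 protein level quantified by ELISA.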 The conditions noted are these: primary human endothelial cells (HUVEC); actives raise or lower the signal. The method in brief:
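Primary human umbilical vein endothelial cells in the BioMAP 4H system were dosed with test chemical, and 24 h later VEGFRII was measured by ELISA. Activity was fitted bidirectionally against DMSO as negative control and baseline.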

Read-out in assay [2]: Human Leukocyte Antigen - DR isotype (HLADR), HLA-DRA (gene 3122)
Briefly: BSK_BE3C_HLADR: BioMAP Diversity Plus: BE3C Assay for Human Leukocyte Antigen - DR isotype (HLADR) Biomarker Activity (AID 2283032). The conditions noted are these: primary human bronchial epithelial cells; actives raise or lower the signal. The method in brief: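 Chemicals are dosed onto BE3C bronchial epithelial cultures of human origin and left 24 h. HLA-DR is then measured by ELISA, and the endpoint is fitted in both directions using DMSO as the activity baseline.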

Read-out in assay [3]: Vascular cell adhesion molecule 1 (VCAM1), VCAM1 (gene 7412)
Briefly: BSK_4H_VCAM1: BioMAP Diversity Plus: 4H Assay for Vascular cell adhesion molecule 1 (VCAM1) Biomarker Activity (AID 2283033).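 On outcome: cell-surface VCAM-1 protein measured by ELISA.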 The conditions noted are these: primary human endothelial cells (HUVEC); actives raise or lower the signal. The method in brief:
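Chemicals are added to primary human umbilical vein endothelial cells. After 24 h, VCAM-1 levels are measured by ELISA. Values come from bidirectional fitting referenced to DMSO.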

Read-out in assay [4]: Interferon-gamma inducible Protein 10 (IP10), CXCL10 (gene 3627)
In words: BSK_BE3C_IP10: BioMAP Diversity Plus: BE3C Assay for Interferon-gamma inducible Protein 10 (IP10) Biomarker Activity (AID 2283034). The conditions noted are these: primary human bronchial epithelial cells; actives raise or lower the signal. Put shortly: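 IP-10 quantified by ELISA serves as the endpoint. Cells: primary human bronchial epithelium, read 24 h after compound addition. Activity is derived by bidirectional fitting with DMSO as negative control.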

Read-out in assay [5]: Monokine induced gamma interferon (MIG), CXCL9 (gene 4283)
Briefly: BSK_BE3C_MIG: BioMAP Diversity Plus: BE3C Assay for Monokine induced gamma interferon (MIG) Biomarker Activity (AID 2283035).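 On outcome: MIG protein measured by ELISA in BE3C cultures after 24 h of dosing.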 The conditions noted are these: primary human bronchial epithelial cells; actives raise or lower the signal. The method in brief: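 ELISA quantified MIG after 24 h exposure of primary bronchial epithelial cultures, analysed in both directions relative to DMSO. Cytotoxicity tracked in parallel cultures by sulforhodamine B staining.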

Read-out in assay [6]: Transforming growth factor beta 1 (TGFb1), TGFB1 (gene 7040)
In words: BSK_BE3C_TGFb1: BioMAP Diversity Plus: BE3C Assay for Transforming growth factor beta 1 (TGFb1) Biomarker Activity (AID 2283036;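 on outcome: TGF-b1 protein level measured by ELISA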). The conditions noted are these: primary human bronchial epithelial cells; actives raise or lower the signal. Put shortly:
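Bronchial epithelial primary cells are treated with test chemical, then TGF-b1 is quantified by ELISA after 24 hours. Values derive from bidirectional fitting against DMSO, with cytotoxicity checked by SRB staining in parallel cultures.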

Read-out in assay [7]: Plasminogen activator inhibitor-1 (PAI1), SERPINE1 (gene 5054)
In words: BSK_BE3C_PAI1: BioMAP Diversity Plus: BE3C Assay for Plasminogen activator inhibitor-1 (PAI1) Biomarker Activity (AID 2283037). The conditions noted are these: primary human bronchial epithelial cells; actives raise or lower the signal. The method in brief:
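Values derive from bidirectional fitting against DMSO baseline of PAI-1 levels, measured by ELISA in human bronchial epithelial cells 24 h after compound addition.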

Read-out in assay [8]: urokinase plasminogen activator (uPA), PLAU (gene 5328)
In words: BSK_BE3C_uPA: BioMAP Diversity Plus: BE3C Assay for urokinase plasminogen activator (uPA) Biomarker Activity (AID 2283038).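 On outcome: uPA protein level quantified by ELISA in cell cultures; uPA read one day after compound addition.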 The conditions noted are these: primary human bronchial epithelial cells; actives raise or lower the signal. Put shortly: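 Human primary bronchial epithelial cells were exposed to chemical for 24 h, then uPA levels were measured by ELISA. Responses were fitted bidirectionally against DMSO as negative control and baseline. Parallel SRB staining of total protein gauged overt cytotoxicity.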

Read-out in assay [9]: Urokinase-type plasminogen activator receptor (uPAR), PLAUR (gene 5329)
In words: BSK_BE3C_uPAR: BioMAP Diversity Plus: BE3C Assay for Urokinase-type plasminogen activator receptor (uPAR) Biomarker Activity (AID 2283039).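 On outcome: cells exposed to compound for one day before measurement.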 The conditions noted are these: primary human bronchial epithelial cells; actives raise or lower the signal. Put shortly: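 Steps: dose human primary bronchial epithelial cells, incubate 24 h, measure uPAR by ELISA, then fit gain- or loss-of-signal response bidirectionally relative to DMSO.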

Read-out in assay [10]: Interleukin-6 (IL6), IL6 (gene 3569)
Briefly: BSK_CASM3C_IL6: BioMAP Diversity Plus: CASM3C Assay for Interleukin-6 (IL6) Biomarker Activity for (AID 2283040). The conditions noted are these: primary human coronary artery smooth muscle cells; actives raise or lower the signal.

Read-out in assay [11]: Tissue plasminogen activator (tPA), PLAT (gene 5327)
In words: BSK_BE3C_tPA: BioMAP Diversity Plus: BE3C Assay for Tissue plasminogen activator (tPA) Biomarker Activity (AID 2283041).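 On outcome: tPA level quantified by ELISA one day after compound addition.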 The conditions noted are these: primary human bronchial epithelial cells; actives raise or lower the signal. Put shortly: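 Gain- or loss-of-signal in tPA, measured by ELISA, derived by bidirectional fitting against DMSO. Cells: human primary bronchial epithelial; read at 24 h after chemical dosing.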

Read-out in assay [12]: Interleukin-8 (IL8), CXCL8 (gene 3576)
Briefly: BSK_CASM3C_IL8: BioMAP Diversity Plus: CASM3C Assay for Interleukin-8 (IL8) Biomarker Activity (AID 2283042).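 Further: IL-8 protein level quantified by ELISA.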 The conditions noted are these: primary human coronary artery smooth muscle cells; actives raise or lower the signal.

Read-out in assay [13]: Human Leukocyte Antigen - DR isotype (HLADR), HLA-DRA (gene 3122)
In words: BSK_CASM3C_HLADR: BioMAP Diversity Plus: CASM3C Assay for Human Leukocyte Antigen - DR isotype (HLADR) Biomarker Activity (AID 2283043).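 Further: cell-surface HLA-DR protein level quantified by ELISA.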 The conditions noted are these: primary human coronary artery smooth muscle cells; actives raise or lower the signal.

Read-out in assay [14]: Macrophage colony-stimulating factor (MCSF), CSF1 (gene 1435)
Briefly: BSK_CASM3C_MCSF: BioMAP Diversity Plus: CASM3C Assay for Macrophage colony-stimulating factor (MCSF) Biomarker Activity (AID 2283044).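 Further: M-CSF protein amount quantified by ELISA after 24 h exposure.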 The conditions noted are these: primary human coronary artery smooth muscle cells; actives raise or lower the signal.

Read-out in assay [15]: Low-density lipoprotein receptor (LDLR), LDLR (gene 3949)
In words: BSK_CASM3C_LDLR: BioMAP Diversity Plus: CASM3C Assay for Low-density lipoprotein receptor (LDLR) Biomarker Activity (AID 2283045).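 Further: LDLR protein level on the cell surface quantified by ELISA.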 The conditions noted are these: primary human coronary artery smooth muscle cells; actives raise or lower the signal.

Read-out in assay [16]: Monocyte Chemoattractant Protein-1 (MCP1), CCL2 (gene 6347)
Briefly: BSK_CASM3C_MCP1: BioMAP Diversity Plus: CASM3C Assay for Monocyte Chemoattractant Protein-1 (MCP1) Biomarker Activity (AID 2283046).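 Further: MCP-1 level quantified by ELISA 24 h after dosing.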 The conditions noted are these: primary human coronary artery smooth muscle cells; actives raise or lower the signal.

The nature of assay [17]: BSK_CASM3C_Proliferation: Cell Proliferation Assessment in the BioMAP Diversity Plus: CASM3C Assay (AID 2283047).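 Further: sulforhodamine B total protein stain as relative cell number at 560 nm; sub-confluent cells exposed 48 h before staining; fitted both ways against DMSO so gain or loss of cell number.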 The conditions noted are these: primary human coronary artery smooth muscle cells.
Read-out in assay [18]: Monokine induced gamma interferon (MIG), CXCL9 (gene 4283)
Briefly: BSK_CASM3C_MIG: BioMAP Diversity Plus: CASM3C Assay for Monokine induced gamma interferon (MIG) Biomarker Activity (AID 2283048). The conditions noted are these: primary human coronary artery smooth muscle cells; actives raise or lower the signal.

Read-out in assay [19]: serum amyloid A (SAA), SAA1 (gene 6288)
Briefly: BSK_CASM3C_SAA: BioMAP Diversity Plus: CASM3C Assay for serum amyloid A (SAA) Biomarker Activity (AID 2283049).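 Further: SAA protein level quantified by ELISA.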 The conditions noted are these: primary human coronary artery smooth muscle cells; actives raise or lower the signal.

Assay [20] in a line: BSK_CASM3C_SRB: Viability Assessment in the BioMAP Diversity Plus: CASM3C Assay (AID 2283050).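 Further: total protein by SRB staining as cytotoxicity measure in parallel cultures.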 The conditions noted are these: primary human coronary artery smooth muscle cells.

Molecules are shown by their SMILES. Calls of active or inactive are those of the source. How the source made its calls: active means hit-call score of the fitted dose curve at least 0.9, where 1 is the maximum; inactive means score below 0.9.

A word on the AC50: it is the concentration at which the activity in the assay is half-maximal. As to `NC(=O)Cn1c(=O)cc(CCN2CCN(c3nccc4sccc34)CC2)c2ccc(F)cc21`, the result in assay [1], in assay [2], in assay [4], in [5], in [6] and in assay [7] was inactive. Moreover, the outcome in assay [8], in [9], in [10], in [11], in assay [12] and in assay [13] was inactive. Further, the outcome in [14], in [16], in assay [17], in [18], in assay [19] and in assay [20] was inactive. The half-maximal activity concentration (AC50) is 7.88 µM (active) in assay [3] and 27.5 µM (active) in assay [15].
Take `Cc1ccc(C)c(O)c1C`: the outcome in assay [1], in assay [2], in [3], in assay [4], in assay [5] and in assay [6] was inactive. The result in assay [7], in [8], in assay [9], in assay [10], in assay [11] and in [12] was inactive. The result in assay [13], in assay [14], in [15], in assay [16], in [17] and in assay [18] was inactive. Moreover, the outcome in [19] and in assay [20] was inactive.
In the case of `C1CCC(SSC2CCCCC2)CC1`, the result in assay [1], in assay [2], in assay [4], in [5], in assay [6] and in assay [7] was inactive. In addition, the result in assay [8], in assay [9], in [10], in assay [11], in assay [12] and in assay [14] was inactive. The result in assay [15], in assay [18], in assay [19] and in assay [20] was inactive. In addition, the AC50 in [3] was 20 µM (active); in assay [13], 30.5 µM (active); in [16], 31.5 µM (active); in [17] it was 34.1 µM (active).
For the molecule `CCOC(=O)C(C)(C)Oc1ccc(Cl)cc1`, the result in assay [1], in assay [2], in assay [3], in [4], in assay [5] and in [6] was inactive. Moreover, the result in assay [7], in [8], in assay [9], in [10], in [11] and in [12] was inactive. For the same molecule, the result in assay [13], in assay [14], in assay [15], in assay [16], in assay [17] and in assay [18] was inactive. The result in [19] and in assay [20] was inactive.
For `NS(=O)(=O)c1cc2c(cc1Cl)NCNS2(=O)=O`, the outcome in [1], in assay [2], in assay [3], in assay [4], in [5] and in assay [6] was inactive. In addition, the result in assay [7], in assay [8], in assay [9], in assay [10], in assay [11] and in [12] was inactive. The outcome in [13], in assay [14], in assay [15], in assay [16], in assay [17] and in assay [18] was inactive. The result in [19] and in assay [20] was inactive.
As to `COc1cc(-c2nc(NC(=O)c3cc4cc(C)cc(C)c4n3CC(=O)O)sc2CCC2CCCCC2)c(OC)cc1Cl`, the AC50 is 4.37 µM (active) in [1]; 1.25 µM (active) in assay [2]; 4.36 µM (active) in [3]; 1.3 µM (active) in [4]; 1.56 µM (active) in assay [5]; 4.38 µM (active) in [6]. For the same molecule, the concentration at half-maximal activity (AC50) is 0.877 µM (active) in assay [7]; 1.03 µM (active) in [8]; 4.47 µM (active) in assay [9]; 4.7 µM (active) in assay [10]; 0.969 µM (active) in [11]; 7.07 µM (active) in assay [12]. Moreover, the AC50 in assay [13] was 5.92 µM (active); in assay [14], 22.9 µM (active); in [15], 4.25 µM (active); in assay [16] it was 8.09 µM (active); in assay [17], 10.8 µM (active); in assay [18], 11.7 µM (active). Besides, the half-maximal activity concentration (AC50) in assay [19] was 8.47 µM (active); in assay [20], 7.05 µM (active).

Values taken from PubChem BioAssay (EPA / NIEHS).
